Calls of active or inactive are those of the source. Calls come from the whole dose curve.
Experiment: qHTS drug screen for cell cycle checkpoint inhibitors in PARPi-resistant BRCA-mutant ovarian cancer cell lines. (AID 1963452)
Details: PEO1/OlaR viability, CellTiter-Glo luminescence, 96 h, stronger effect = lower value
Method in brief: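 PEO1, PEO4 and PEO1/OlaR ovarian cancer cells, 600 per well, exposed 96 h at 37C to a dilution series. Viability read by CellTiter-Glo luminescence, normalized to DMSO and empty wells; activity summarized as Z-AUC.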

[1] = measured here: PEO1 parental Z-AUC

In the case of `CC[C@H](C)n1cc(C)c2c(C(=O)NCc3c(C)cc(C)[nH]c3=O)cc(-c3ccc(N4CCNCC4)nc3)cc21`, the Z-AUC is reported as 1.9 (inactive), the Z-AUC [1] is reported as 1.58 and the Z-AUC (measured here: PEO4 Z-AUC) is reported as 1.72.
In the case of `Cc1cnc(CNC(=O)c2c(=O)c3ccc(N4CCCN(C)CC4)nc3n3c2sc2ccccc23)cn1`, the Z-AUC is reported as -0.335 (inactive), the Z-AUC [1] is reported as -0.603 and the Z-AUC (measured here: PEO4 Z-AUC) is reported as 0.0193.
With `O=[N+]([O-])c1ccc(Nc2ccccc2-c2ccccc2)c2nonc12` the Z-AUC was 0.186 (inactive), the Z-AUC [1] was 0.785 and the Z-AUC (measured here: PEO4 Z-AUC) was 0.946.
In the case of `CCc1cccc(CC)c1NC(=O)N1Cc2[nH]nc(NC(=O)c3ccc(N4CCN(C)CC4)cc3)c2C1`, the Z-AUC is reported as -0.0238 (inactive), the Z-AUC [1] is reported as 0.421 and the Z-AUC (measured here: PEO4 Z-AUC) is reported as -0.125.
For `COc1nccc(-c2c(-c3ccc(F)cc3)ncn2C2CCC(O)CC2)n1` (stereo not drawn), the Z-AUC was 1.26 (inactive), the Z-AUC [1] was 1.27 and the Z-AUC (measured here: PEO4 Z-AUC) was 1.21.
In the case of `CC(C)CNc1ccnc(NCc2csc(-c3ccccc3)n2)n1`, the Z-AUC is reported as -1 (inactive), the Z-AUC [1] is reported as -0.906 and the Z-AUC (measured here: PEO4 Z-AUC) is reported as -0.83.
With `Cc1cccc(-c2[nH]c(C(C)(C)C)nc2-c2ccc3c(c2)OCO3)n1` the Z-AUC was -0.37 (inactive), the Z-AUC [1] was -0.0617 and the Z-AUC (measured here: PEO4 Z-AUC) was 0.278.
For `CNC(=O)c1cc(Oc2ccc(NC(=O)Nc3ccc(Cl)c(C(F)(F)F)c3)c(F)c2)ccn1`, the Z-AUC was 0.96 (inactive), the Z-AUC [1] was 0.462 and the Z-AUC (measured here: PEO4 Z-AUC) was 0.496.
With `C=CC(=O)Nc1cccc(Sc2nc(Nc3ccc(N4CCN(C)CC4)cc3)ncc2Cl)c1` the Z-AUC was -0.713 (inactive), the Z-AUC [1] was 0.0484 and the Z-AUC (measured here: PEO4 Z-AUC) was 0.0662.
In the case of `CN1CC(=O)NC1=NC(=O)Nc1cccc(Cl)c1`, the Z-AUC is reported as 0.638 (inactive), the Z-AUC [1] is reported as 0.15 and the Z-AUC (measured here: PEO4 Z-AUC) is reported as 0.317.
In the case of `CCn1c(-c2nonc2N)nc2cncc(CNC3CCNCC3)c21`, the Z-AUC is reported as -0.284 (inactive), the Z-AUC [1] is reported as 0.212 and the Z-AUC (measured here: PEO4 Z-AUC) is reported as 0.661.
